# Shown is part of a subset that was picked to be rich in hits.
# Dicer processing – blocks human Dicer maturation of pre-miR-21 | cat-ELCCA pre-miR-21 Dicer processing, chemiluminescence; stronger effect = higher value | z-score at 25 µM | Q9UPY3 | 47,000 compounds, 6% hits; in the data active = z-score above about 3, passing the limit was not always enough;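 note: plate controls were vehicle for no effect and no enzyme for full effect; higher signal means more uncleaved substrate so more Dicer inhibition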
# * marks the source's active call; other numbers are inactive results.
SMILES,Dicer processing
CCOc1cc(-c2cc(=O)c3ccccc3o2)ccc1O,-0.81
CN(NC(=O)c1ccc(Cl)cc1)c1ncccc1[N+](=O)[O-],1.54
O=C(Nc1c(C(=O)Nc2ccc(Br)cc2)cnn1-c1ccccc1)c1ccco1,0.71
O=C(O)CSc1nc2cc(Cl)ccc2s1,1.75
COc1ccc(C2Nc3ccc(C)cc3-c3cc(C)nn32)cc1 (configuration not stated),-1.01
CCOC(=O)c1sc(SC)c2c1CC/C(=C\N(C)C)C2=O,-6.98
Cc1c(S(=O)(=O)NC2CCCCNC2=O)sc2ccc(Cl)cc12 (configuration not stated),1.27
CCOC(=O)C1=NN(c2ccc(OC)cc2)C2C(=O)N(c3ccccc3)C(=O)C12 (configuration not stated),4.69*
CC(=O)N[C@@H](C(N)=S)[C@@H](OC(C)=O)[C@H](OC(C)=O)[C@@H](COC(C)=O)OC(C)=O,0.48
Cc1ccc(C2CC(C(F)(F)F)n3nc(C(=O)NC4CCCC4)c(Cl)c3N2)cc1 (configuration not stated),0.93
O=C(O)c1ccc2c(=O)n3c4ccccc4nc3c3ccc(C(=O)O)c1c23,3.15*
Cc1ccc2oc(=O)n(CC(=O)C(C)(C)C)c2c1,2.21
COc1ccc(OC)c(C(=O)CC2(O)C(=O)N(C(C)C)c3ccccc32)c1 (configuration not stated),0.57
O=c1[nH]c(=O)n(C2CCCO2)cc1F (configuration not stated),1.7
O=c1[nH]c2ccc(Nc3nc4ccccc4nc3NS(=O)(=O)c3ccc(Cl)cc3)cc2[nH]1,2.37
CC(=O)N1[C@@H](C(=O)O)C(C)(C)S[C@H]1c1ccccc1,1.45
CC(C)(CC(=O)O)CC(=O)N1CCCN(c2c(Cl)cncc2Cl)CC1,1.92
CC1(C)CC(=O)C2=C(C1)N(Cc1ccccc1)CN(Cc1ccco1)C2,1.92
CC(C)/C(=N\OC(=O)c1ccc(C(F)(F)F)cc1)c1ccccc1,-0.99
Cc1ccc2nc(Nc3nc(C)c4ccccc4n3)[nH]c(=O)c2c1,-0.36
COc1ccc(Sc2ccc(C)cc2)c([N+](=O)[O-])c1,0.77
O=C(c1ccc([N+](=O)[O-])cc1)c1ccc2c(c1)CCC2,3.56*
Cc1cc(C)c2nc(Nc3nc4ccccc4c(=O)[nH]3)nc(C)c2c1,2.99
CC(C)CC(=O)N1CCN(CC2CC=CCC2)CC1 (configuration not stated),1.57
CSc1n[nH]c(-c2ccccc2)c1C#N,0.6
SMILES,Dicer processing
O=C(c1cccnc1)N(c1ccc2oc(=O)sc2c1)S(=O)(=O)c1ccc(Br)cc1,10.9*
CN(NC1OC(=O)c2ccccc21)c1ncc(Cl)cc1C(F)(F)F (configuration not stated),0.04
CCOc1nc(C)ccc1-c1noc(-c2ccc(OC)c(OC)c2)n1,0.4
O=C(Nc1ccc(Cl)cc1)NN1CC(=O)N(c2ccccc2F)CC1=O,4.93*
Fc1ccc(CN2C3=NCCCN3c3ccccc32)cc1,0.52
O=C(CSc1nc2ncccc2[nH]1)Nc1cccc(F)c1,0.06
CN(C)C(=O)c1c(NC(=O)c2ccccc2)sc2c1CCCC2,-0.15
COc1ccc(OC)c(NC(=O)/C=C/C(=O)O)c1,0.51
O=C(NCC1c2ccccc2CCN1C(=O)CN1CCOCC1)C1CCCCC1 (configuration not stated),4.47*
O=S(=O)(c1ccccc1)n1ccc(-c2cnc3cc(Cl)c(Cl)cc3n2)c1,0.74
O=c1oc2c(Cl)cc(NS(=O)(=O)c3ccccc3)cc2s1,11.3*
O=C(O)CNS(=O)(=O)c1ccc2[nH]c(=O)[nH]c2c1,0.48
O=C(OCc1ccc(Cl)cc1)c1cnc(Sc2ccc(Cl)cc2)nc1C(F)(F)F,-4.04
CC(=O)C(C)(C)OC(=O)NCCc1ccccn1,-0.94
Brc1ccccc1CN1CCN(Cc2ccco2)CC1,2.98
CCOC(=O)c1sc2sc(C(=O)OCC)c(C)c2c1C,8.06
O=C1CSC(=O)N1C(c1ccccc1)(c1ccccc1)c1ccccc1,4.53*
COC(=O)c1csc2c(C(F)(F)F)cc(N3CCN(S(=O)(=O)c4ccc(Cl)cc4)CC3)nc12,0.39
Cc1ccc2oc(-c3ccc(N)cc3O)nc2c1,0.56
NC(=O)c1sc(-c2ccc(Cl)cc2)cc1NS(=O)(=O)c1cc(C(F)(F)F)cc(C(F)(F)F)c1,3.7*
CC(C)(C)C(=O)NCCNC(=O)c1nonc1N,0.96
Cc1ccc(C(=O)N2CCN(CC(=O)Nc3cc(-c4ccccc4)sc3C(N)=O)CC2)cc1,0.24
CNC(=O)Nc1ccc(C(C)(C)C)cc1Cl,5.14*
COC(=O)CCC(CCC(=O)OC)(C(C)=O)C(=O)OC,1.03
CC(C)(C)OC(=O)N/N=C\c1cccc2ccccc12,-1.25
SMILES,Dicer processing
CC12CCC(C1)C(C)(C)C2NS(=O)(=O)c1ccc(C#N)cc1 (configuration not stated),0.04
CCCCNC(=O)NS(=O)(=O)c1ccccc1Cl,-1.36
CC1(C(=O)O)C2C=CC3(CN(c4ccccc4)C(=O)C31)O2 (configuration not stated),5.33*
Cc1cc(-n2c(=S)[nH]c3sc(C)c(C)c3c2=O)n(-c2ccccc2)n1,3.17*
CCOC(=O)C(NCCc1ccccc1)(NC(C)=O)C(F)(F)F (configuration not stated),0.6
CSc1nc(N/C=C2/C(=O)c3ccccc3N(C)S2(=O)=O)nc(N(C)C)n1,-1.67
Cn1c(=O)c2c(nc(N3CCCCC3)n2Cc2ccccc2F)n(C)c1=O,1.68
COC(=O)c1ccc(OCC(F)(F)F)nc1,-0.41
Cc1ccc(C(=O)Cn2c(C)[n+](C)c3ccccc32)cc1,-0.17
COc1ccc2[nH]cc(CCNC3CC(=O)N(c4ccc(Br)cc4)C3=O)c2c1 (configuration not stated),3.49*
Cc1cc(C(=O)O)nc2ccccc12,1.8
O=C(NC1CCS(=O)(=O)C1)c1ccc(Cl)cc1 (configuration not stated),-0.63
CC(C)(C)c1csc(N/N=C/c2cccs2)n1,-6.09
NS(=O)(=O)c1cc(Cl)c(Oc2ccc([N+](=O)[O-])cc2Cl)c(Cl)c1,-0.41
NNC(=S)c1cc(Cl)cc(Cl)c1,-2.54
CCOC(=O)c1ccc(-n2c(C)c3c(OCC)cccc(=O)c3c2C)cc1,3.62*
COC(=O)CN(c1nc(C)cc(OC)n1)S(=O)(=O)c1ccccc1,0.86
CCSC1=NC(C)(C)Cc2cc(OC)c(OC)cc21,-1.03
CCCN1C(=O)C2(/C(=C(/O)c3ccc(C)cc3)C(=O)C(=O)N2CCOC)c2ccccc21 (configuration not stated),1.23
CC1CCc2c(sc3[nH]c(=S)n(Cc4ccccc4)c(=O)c23)C1 (configuration not stated),0.5
O=C(Nc1nc2ccccc2c(=O)s1)c1ccco1,-0.49
CCSc1nnc2[nH]c(=O)cc(N)n12,2.48
CCn1c(NCc2ccc(N(C)C)cc2)nc2ccccc21,-0.31
C=CCOC(=O)C1=C(C)NC2=C(C(=O)CC(C)(C)C2)C1c1ccccc1OC(C)C (configuration not stated),4.16
Cn1c(=O)c2c(nc(Sc3ccccc3)n2Cc2ccc(Cl)cc2Cl)n(C)c1=O,1.27
SMILES,Dicer processing
Cc1cc(C)n(-c2nc3ccccc3nc2N2CCN(S(=O)(=O)c3ccccc3)CC2)n1,-0.81
CC(C)S(=O)(=O)C/C(N)=N/OS(=O)(=O)c1ccc(Cl)cc1,-1.48
CCc1ccc(CNc2nc3ccccc3n2C)cc1,3.39*
CCCCCCNc1ncnc2c1sc1nc3c(cc12)COC(C)(C)C3,-0.33
CCOC(=O)C1=C(C)N(c2ccc(Br)cc2)C(=O)C1,3.76*
Cc1ccc2c(c1)C(C)(C)C1(CCCC(=O)N1)N2C (configuration not stated),-1.07
S=c1[nH]nc(Cn2nnc3ccccc32)o1,-1.38
O=C(C1CCCN(S(=O)(=O)c2ccc(Cl)cc2)C1)N1CCc2ccccc2C1 (configuration not stated),-1.17
O=C(CCCSc1nc(-c2ccco2)cc(C(F)(F)F)n1)NCc1cccnc1,0.73
CC(C(=O)NNC(=S)Nc1ccccc1Cl)n1nnc(N2CCOCC2)n1 (configuration not stated),-0.26
O=c1[nH]c2c(cnn2-c2ccccc2)c(=O)n1-c1ccc(Cl)c(Cl)c1,2.33
COc1ccccc1NC(=O)c1c(NC(=O)c2ccco2)sc2c1CCC2,0.05
CCOc1ccccc1C1C(C#N)=C2N=C(N)c3ccccc3N2C2=C1C(=O)CC(C)(C)C2 (configuration not stated),1.26

# Source: PubChem
